In the library only some 1.3% were active in any assay of this set; here they are far more common.
hERG WT inh = qHTS for Inhibitors of KCHN2 3.1: Wildtype qHTS | AID 720551, 2013 | activity change, % at 1.84 µM | Voltage-gated inwardly rectifying potassium channel KCNH2 (Homo sapiens), Q12809 | hit rate 0.37% among 340,000 | U2OS, BacMam KCNH2, thallium flux FluxOr; active compounds read low;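 active = maximum activity change below -70%; inconclusive = maximum activity change between -70% and -50%; inactive = maximum activity change above -50%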; note: % is set by controls: 0 for no effect and ±100 for the full control effect
Target sequence (Q12809 whole entry, looked up): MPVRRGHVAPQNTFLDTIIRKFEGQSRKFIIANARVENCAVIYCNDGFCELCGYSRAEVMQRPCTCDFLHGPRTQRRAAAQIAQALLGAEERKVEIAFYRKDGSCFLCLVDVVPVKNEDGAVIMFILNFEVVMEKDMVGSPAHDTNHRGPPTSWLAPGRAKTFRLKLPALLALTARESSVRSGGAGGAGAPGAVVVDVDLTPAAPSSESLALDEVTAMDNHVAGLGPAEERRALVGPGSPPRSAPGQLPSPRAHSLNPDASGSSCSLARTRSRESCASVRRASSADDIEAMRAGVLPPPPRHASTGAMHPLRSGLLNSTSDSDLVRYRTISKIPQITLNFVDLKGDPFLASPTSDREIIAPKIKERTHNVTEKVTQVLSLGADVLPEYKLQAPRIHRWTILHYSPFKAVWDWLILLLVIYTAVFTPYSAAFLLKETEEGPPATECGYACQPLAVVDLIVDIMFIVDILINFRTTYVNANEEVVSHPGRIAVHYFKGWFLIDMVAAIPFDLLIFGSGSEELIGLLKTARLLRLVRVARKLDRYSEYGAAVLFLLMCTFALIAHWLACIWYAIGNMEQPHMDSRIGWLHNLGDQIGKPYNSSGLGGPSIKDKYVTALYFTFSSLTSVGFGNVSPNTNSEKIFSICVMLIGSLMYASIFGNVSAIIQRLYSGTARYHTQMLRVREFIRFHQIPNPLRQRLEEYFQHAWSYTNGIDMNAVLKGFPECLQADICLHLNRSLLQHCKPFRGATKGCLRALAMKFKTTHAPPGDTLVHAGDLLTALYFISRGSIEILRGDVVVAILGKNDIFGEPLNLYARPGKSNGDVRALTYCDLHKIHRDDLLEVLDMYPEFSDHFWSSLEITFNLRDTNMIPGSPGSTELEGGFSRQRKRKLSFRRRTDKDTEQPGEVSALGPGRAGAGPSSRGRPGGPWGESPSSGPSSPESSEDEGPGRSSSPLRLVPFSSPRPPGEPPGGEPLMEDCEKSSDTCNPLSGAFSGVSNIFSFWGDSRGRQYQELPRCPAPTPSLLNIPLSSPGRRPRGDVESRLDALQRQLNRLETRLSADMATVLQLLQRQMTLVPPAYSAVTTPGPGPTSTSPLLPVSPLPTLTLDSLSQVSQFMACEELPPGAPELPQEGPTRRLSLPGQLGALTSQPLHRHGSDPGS
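U2OS cells transduced with wild-type KCNH2 virus are loaded with FluxOr dye for 45 min, and thallium flux is measured in kinetic reads before and after stimulation buffer. Rate constants are normalized to DMSO controls.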
TRPV1 PAM = HTS Assay for Compounds that Act as Potentiators of the Vanilloid Receptor 1. hit rate 0.02% among 320,000. potentiation, % at 8.33 µM. TRPV1-expressing cells, Fluo-8 calcium influx, capsaicin EC20 potentiation; in the data active = potentiation above about 80%; inconclusive = between about 30% and that limit; note: 0% is about no effect
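TRPV1-expressing cells were cultured overnight at 35.5C and loaded with Fluo-8 calcium dye for 40 to 90 min at room temperature. After a 10 s baseline, compound was added and calcium influx was read kinetically for 3 min (ex 480/em 520 nm).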
TRPV1 agonist = HTS Assay for Compounds that Act as Agonists of the Vanilloid Receptor 1 | Transient receptor potential cation channel subfamily V member 1 (Homo sapiens), Q8NER1 | TRPV1-expressing cells, Fluo-8 calcium influx, agonist mode | activation, % at 8.33 µM | hit rate 0.19% among 320,000; in the data active = activation above about 80%; inconclusive = between about 30% and that limit; note: 0% is about no effect
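TRPV1-expressing cells were cultured overnight at 35.5C and loaded with Fluo-8 calcium dye for 40 to 90 min at room temperature. After a 10 s baseline, compound was added and calcium influx was read kinetically for 3 min (ex 480/em 520 nm).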
KCNH2 3.1 block = qHTS for Inhibitors of KCHN2 3.1: Mutant qHTS. Potassium voltage-gated channel subfamily H member 2, brain isoform KCNH2 3.1 (human). U2OS KCNH2 3.1, thallium flux FluxOr; active compounds read low. activity change, % (tested at about 1.8 µM). hit rate 0.95% among 340,000. AID 720553, 2013;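 active = maximum activity change below -70%; inconclusive = maximum activity change from -70% to -50%; inactive = maximum activity change above -50%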;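 note: thallium influx rate constant from kinetic fluorescence after stimulation buffer; % is set by controls: 0 for no effect and ±100 for the full control effect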
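Normalized rate constant (relative to positive and negative DMSO controls) derived from a 2 min kinetic fluorescence read after stimulation; U2OS cells expressing the 3.1 isoform via virus at 1.77 x 10^8 /mL.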
Starred values were filed as active, the others as inactive.

`COCCNC(=S)N1CCC(C(=O)c2ccc(C)cc2)CC1` gave hERG WT inh -10, TRPV1 PAM 4, TRPV1 agonist inconclusive and KCNH2 3.1 block -1.
`COc1ccc(C(=O)NC2CCCCCC2)cc1S(=O)(=O)Nc1ccc(Br)cc1` gave hERG WT inh -7, TRPV1 PAM -4, TRPV1 agonist 2 and KCNH2 3.1 block -80*.
`Cc1cc(N2CCN(S(=O)(=O)c3ccccc3)CC2)c2ccccc2n1` gave hERG WT inh -109*, TRPV1 PAM -9, TRPV1 agonist 10 and KCNH2 3.1 block -43.
`CC(=O)c1ccc(Nc2nc(-c3cccnc3)cs2)cc1` gave hERG WT inh -81*, TRPV1 PAM 4, TRPV1 agonist 2 and KCNH2 3.1 block 0.
`CCCc1nnc(SCC(=O)Nc2nc(C)cs2)n1CCOC` gave hERG WT inh -6, TRPV1 PAM 1, TRPV1 agonist -1 and KCNH2 3.1 block -5.
For COc1ccc(/C=N/NC(=O)c2ccccc2F)cc1CN1CCN(c2ccc(F)cc2)CC1 the results were hERG WT inh inconclusive, TRPV1 PAM -7, TRPV1 agonist 29 and KCNH2 3.1 block -105*.
`CC(C)C[C@H](NC(=O)c1nc[nH]c1C(=O)N1CCN(c2ccccc2)CC1)C(=O)OCc1ccccc1` gave hERG WT inh -1, TRPV1 PAM inconclusive, TRPV1 agonist -8 and KCNH2 3.1 block -78*.
For O=C(NCCN1CCOCC1)c1cc(Sc2ccc(F)cc2F)nc2ccccc12 the results were hERG WT inh 0, TRPV1 PAM -6, TRPV1 agonist 0 and KCNH2 3.1 block -6.
`Cc1ccc(Nc2ncnc3sc(C)c(C)c23)cc1` gave hERG WT inh 7, TRPV1 PAM -9, TRPV1 agonist 87* and KCNH2 3.1 block 16.
`CCc1ccc2oc(C(=O)Nc3cccnc3)c(C)c2c1` gave hERG WT inh 4, TRPV1 PAM -9, TRPV1 agonist 89* and KCNH2 3.1 block -6.
`CN(C)c1ccc(/C=C2\SC(=S)N(Nc3ncc(C(F)(F)F)cc3Cl)C2=O)cc1` gave hERG WT inh -133*, TRPV1 PAM 24, TRPV1 agonist 20 and KCNH2 3.1 block -73*.
`O=C(c1ccc(-c2ccccc2Cl)s1)N1CCOCC1` gave hERG WT inh -24 and KCNH2 3.1 block -4.
OC(COc1ccc(Cl)cc1Cl)CN1CCc2ccccc2C1 (stereo unspecified) was read as hERG WT inh 16, TRPV1 PAM -13, TRPV1 agonist -2 and KCNH2 3.1 block -72*.
Cc1ccc(Nc2cc(C)nc(-c3ccccc3)n2)cc1 was read as hERG WT inh 22, TRPV1 PAM -12, TRPV1 agonist 18 and KCNH2 3.1 block -77*.
Screening O=C(NCc1ccncc1)c1ccc(Oc2ccccc2)cc1 returned hERG WT inh -2, TRPV1 PAM -21, TRPV1 agonist 91* and KCNH2 3.1 block 13.
Screening Cc1cnc(NC(=O)c2cc3c(s2)CCCC3)s1 returned hERG WT inh -4, TRPV1 PAM -12, TRPV1 agonist 89* and KCNH2 3.1 block 5.
CC(C)(C)OC(=O)CNC(=O)c1nc[nH]c1C(=O)N1CCc2ccccc2C1 was read as hERG WT inh 7, TRPV1 PAM 23, TRPV1 agonist 4 and KCNH2 3.1 block -71*.
For CC(=O)N/C(=C\c1cccc([N+](=O)[O-])c1)C(=O)NC1CCCCC1 the results were hERG WT inh -6, TRPV1 PAM -10, TRPV1 agonist -3 and KCNH2 3.1 block inconclusive.
`O=C(COc1ccc(Cl)cc1Cl)N/N=C/c1ccc(OC2OC(CO)C(O)C(O)C2O)cc1` (stereo unspecified) gave hERG WT inh -151*, TRPV1 PAM 9, TRPV1 agonist 0 and KCNH2 3.1 block -157*.
CN1C(C(=O)NCc2ccc(OC(F)(F)F)cc2)CC2Cn3c(nc4ccccc43)C21 (stereo unspecified) was read as hERG WT inh 9, TRPV1 PAM 1, TRPV1 agonist 12 and KCNH2 3.1 block -18.

High-throughput results from PubChem.
